# Test results: PubChem BioAssay (NCATS)
# Several values for one entry are separate records, joined by “and”; a condition that tells them apart may be missing. Identical values can stand only once. Results filed as inconclusive are left out. Values without a mark were called inactive. Activity calls are given as the source filed them. The call rests on the fitted dose curve; in most records, active means well fitted inhibition curve with a large enough effect in the signal ratio, with a control signal flat (not every such curve was filed as active); inconclusive means small, poorly fitted or top-dose-only effect, or effect the other way, or a change in a side signal; inactive means flat fitted curve, though single readings scatter; the % refers to the signal ratio.
# Target: Thyroid hormone receptor beta (Homo sapiens) (UniProt P10828)
# Test: qHTS assay for small molecule antagonists of thyroid hormone receptor beta signaling (AID 588547);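 on activity change % (negative = inhibition): cells stimulated with 0.4 nM T3 agonist during compound exposure; series mostly up to about 77 µM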
# Conditions: TR-UAS-bla HEK293, beta-lactamase ratio, antagonist mode, 18 h
# Procedure, shortened: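 TR-UAS-bla GripTite HEK293 cells in 2% charcoal/dextran FBS medium; compounds 0.59 nM to 92 uM with T3 at 0.4nM final, 18 h at 37 C. Beta-lactamase read by CCF4 fluorescence (460/530 nm); Hill fits gave IC50 and efficacy.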
# On the % scale 0 is the no-effect control and ±100 the full control effect; potency means the concentration at half of the fitted maximal effect.
# Chain of Thyroid hormone receptor beta (Homo sapiens) (P10828 whole entry, looked up): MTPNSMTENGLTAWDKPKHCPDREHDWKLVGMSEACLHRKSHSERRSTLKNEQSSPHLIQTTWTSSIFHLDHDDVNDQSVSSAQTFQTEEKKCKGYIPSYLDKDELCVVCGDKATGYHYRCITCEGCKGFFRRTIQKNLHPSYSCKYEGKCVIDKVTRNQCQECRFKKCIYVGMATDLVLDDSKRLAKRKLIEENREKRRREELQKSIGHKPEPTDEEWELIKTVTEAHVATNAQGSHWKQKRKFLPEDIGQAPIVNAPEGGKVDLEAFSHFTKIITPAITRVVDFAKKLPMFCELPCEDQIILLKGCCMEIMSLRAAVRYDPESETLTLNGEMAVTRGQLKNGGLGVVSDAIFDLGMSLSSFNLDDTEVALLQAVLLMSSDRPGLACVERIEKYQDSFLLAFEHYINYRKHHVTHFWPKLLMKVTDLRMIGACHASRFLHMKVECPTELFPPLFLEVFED
SMILES,activity change % (negative = inhibition),Potency
NNC(=O)c1ccncc1,10.5%,
OC(Cn1cncn1)(Cn1cncn1)c1ccc(F)cc1F,-14.2%,
Cc1ccnc2c1NC(=O)c1cccnc1N2C1CC1,-3.97%,
CN(C)c1ccc(C(=C2C=CC(=[N+](C)C)C=C2)c2ccc(N(C)C)cc2)cc1,,28.2 µM (active)
O=C(O)c1cc(=O)[nH]c(=O)[nH]1,1.95%,
CC1=NN(c2ccccc2)C(=O)C1,-16% and 3.19%,
O=C(N[C@H](CO)[C@H](O)c1ccc([N+](=O)[O-])cc1)C(Cl)Cl,0.142% and 20.5%,
Cc1nnc(NS(=O)(=O)c2ccc(N)cc2)s1,-6.41%,
N[C@@H](Cc1ccc(O)c(O)c1)C(=O)O,-11.9%,
COc1ccc2cc3[n+](cc2c1OC)CCc1cc2c(cc1-3)OCO2,-20.8%,
CCc1cc(C(N)=S)ccn1,7%,
N=C(N)c1ccc(OCCCCCOc2ccc(C(=N)N)cc2)cc1,-26.1%,
Cc1cc(NS(=O)(=O)c2ccc(N)cc2)no1,-2.53%,
C[C@]12C=CC(=O)C=C1CC[C@@H]1[C@@H]2C(=O)C[C@@]2(C)[C@H]1CC[C@]2(O)C(=O)CO,-0.0632%,
Cc1ncc([N+](=O)[O-])n1CCO,-13.7%,
S=P(N1CC1)(N1CC1)N1CC1,-0.913%,
CC(=O)CC(c1ccccc1)c1c(O)c2ccccc2oc1=O (configuration not stated),9.03%,
